Reference: PubChem BioAssay AID504339 (National Center for Advancing Translational Sciences (NCATS), 2011)
“And” between values parts separate entries of the source, which are not always exact repeats. Identical values can stand only once. About 17,000 (4.4%) of roughly 390,000 compounds were called active. Not shown: some 8% with an inconclusive outcome. Calls follow the shape of the dose curve; as a rule, active = well fitted inhibition curve with a large enough effect; inconclusive = small, poorly fitted or top-dose-only effect; inactive = no such curve, though single readings can be large or run the other way. What follows is part of a selection rich in actives, with near analogues and random picks from the rest. More than one record can exist for a structure, and the calls need not agree.

Target: Lysine-specific demethylase 4A (Homo sapiens) (UniProt O75164)
Sequence (O75164 whole entry, looked up, the tested form may be a part): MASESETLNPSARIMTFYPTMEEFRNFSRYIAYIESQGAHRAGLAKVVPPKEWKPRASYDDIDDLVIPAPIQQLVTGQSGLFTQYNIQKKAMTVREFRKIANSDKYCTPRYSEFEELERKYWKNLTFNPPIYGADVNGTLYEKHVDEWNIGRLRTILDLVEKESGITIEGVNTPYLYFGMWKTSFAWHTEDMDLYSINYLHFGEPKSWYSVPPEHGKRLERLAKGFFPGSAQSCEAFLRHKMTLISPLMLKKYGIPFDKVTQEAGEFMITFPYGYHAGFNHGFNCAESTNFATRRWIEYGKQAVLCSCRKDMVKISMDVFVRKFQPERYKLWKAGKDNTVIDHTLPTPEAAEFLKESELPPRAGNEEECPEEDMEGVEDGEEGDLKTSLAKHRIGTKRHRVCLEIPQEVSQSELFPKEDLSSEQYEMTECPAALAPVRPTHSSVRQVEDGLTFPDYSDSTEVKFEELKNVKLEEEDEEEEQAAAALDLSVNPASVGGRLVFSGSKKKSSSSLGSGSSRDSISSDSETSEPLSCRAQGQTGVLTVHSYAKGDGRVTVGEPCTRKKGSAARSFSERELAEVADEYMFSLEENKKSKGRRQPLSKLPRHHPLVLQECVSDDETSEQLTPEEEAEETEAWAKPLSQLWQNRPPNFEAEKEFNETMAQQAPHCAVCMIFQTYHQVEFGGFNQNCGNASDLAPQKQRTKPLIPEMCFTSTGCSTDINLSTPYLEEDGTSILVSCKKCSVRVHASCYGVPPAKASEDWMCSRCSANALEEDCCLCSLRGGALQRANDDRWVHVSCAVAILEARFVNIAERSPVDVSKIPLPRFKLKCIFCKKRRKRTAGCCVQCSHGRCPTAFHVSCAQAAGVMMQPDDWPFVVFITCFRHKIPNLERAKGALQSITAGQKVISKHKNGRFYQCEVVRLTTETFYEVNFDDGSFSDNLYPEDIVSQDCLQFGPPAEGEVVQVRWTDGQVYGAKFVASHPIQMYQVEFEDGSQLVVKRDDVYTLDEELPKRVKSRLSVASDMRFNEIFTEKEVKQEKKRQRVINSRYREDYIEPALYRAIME
Test: qHTS Assay for Inhibitors of JMJD2A-Tudor Domain; also: nearly all actives have a fitted effect of over 50% in size
Conditions: AlphaScreen JMJD2A-Tudor / H3K4me3 peptide binding; series mostly up to 114 µM
Potency is read from the fitted curve at half-maximal effect.

Potency, inactive:
Cc1ccc(-c2nnc(SCC(=O)NCc3ccccc3)nc2-c2ccc(C)cc2)cc1, COc1ccccc1NC(=O)Cn1cnc2ccc(S(=O)(=O)N3CCC(C)CC3)cc2c1=O, CCOC(=O)C[C@H]1c2ccc(C(F)(F)F)cc2S(=O)(=O)N1c1ccccc1, COc1ccc(NC(=O)CCCN2C(=O)CCn3nc(-c4cn(C)c5ccccc45)cc32)cc1OC, Cc1cccc(C(=O)Nc2ccc(-c3nc4ccccc4s3)c(C)c2)c1, CN(CCOc1ccc(CC2SC(=O)NC2=O)cc1)c1ccccn1 (stereo not drawn), Cc1ccc2nc(COc3cccc(NC(=O)Nc4ccc(C)c(Cl)c4)c3)cc(=O)n2c1, Cc1ccc(CN(C(=O)c2ccccc2[N+](=O)[O-])c2ccccn2)cc1, COC(=O)c1cccc(NC(=O)c2cccc(N3C(=O)CCC3=O)c2)c1, Cc1cc(-c2ccccc2)n2nc(-c3ccccc3)cc2n1, COc1ccc(CCNC(=O)c2c3c(nc4ccccc24)C(=O)N(C2CCCCC2)C3)cc1OC, COc1ccc(CNc2nnnn2C)cc1, Cn1c(COc2ccccc2C(C)(C)C)nc2ccccc21, C[n+]1ccc(C(=O)NCc2ccccc2)cc1, CN(C)C(=O)CSc1n[nH]c(-c2ccco2)n1, C/C(=N/NC(=O)CCc1ccccc1)c1ccco1, COc1ccccc1OCCCn1c(-c2ccc(Cl)cc2)nc2ccccc2c1=O, CCOc1ccc(N(CC)C(=O)C2CCN(S(=O)(=O)c3cccc4nonc34)CC2)cc1, COc1ccc(CNC(=O)COC(=O)C(CCSC)N2C(=O)c3ccccc3C2=O)cc1 (stereo not drawn), COc1ccc(CNC(=O)c2cc3c(s2)-c2ccccc2OC3)cc1, Cc1cc(C)c(-c2n[nH]c3c2C(c2ccccc2F)N(CCO)C3=O)c(O)c1 (stereo not drawn), O=C(Nc1ccc2nc(SCCOc3ccccc3Cl)sc2c1)c1ccco1, CC(C(=O)O)n1cnc2sc3c(c2c1=O)CCCC3 (stereo not drawn), Cc1nn(CC(=O)O)c(=O)c2cc3cc(F)ccc3n12, O=C(COc1ccccc1F)Nc1ccc(C(=O)OCc2cc(=O)n3nc(C4CC4)sc3n2)cc1, COc1cc(N2C(=O)CSC2=S)cc(OC)c1OC, COc1cccc(NC(=O)CN2C(=O)c3ccccc3Sc3ncccc32)c1, COCC(C)N=CC1=C(O)CC(C)(C)CC1=O (stereo not drawn), Cc1ccc(Cl)cc1NC(=O)NC1COc2ccccc2C1 (stereo not drawn), COc1cc(OC)c(NC(=O)c2c3c(nn2C)-c2ccccc2SC3)cc1Cl, CCN(CC)S(=O)(=O)c1ccc2c(c1)c(=O)c(C(=O)N1CCN(c3cccc(Cl)c3)CC1)cn2C, O=C(CN1CCN(c2ccccn2)CC1)Nc1ccc(Br)cc1, Cc1oc2c(c1C(=O)N1CCOCC1)C(=O)c1ccccc1C2=O, COc1ccc(C2C(=O)N(C3CCCCCC3)CC(=O)N2CCc2ccc(Cl)cc2)cc1OC (stereo not drawn), Cc1cccc(NC(=O)c2nnn(CC(=O)Nc3ccc(C(C)C)cc3)c2N)c1C, O=C(CSc1nc(=O)[nH]c2c1CCCC2)Nc1cc(C(F)(F)F)ccc1Cl, CC(=O)Nc1ccc(S(=O)(=O)N2CCN(C3CCCCCCC3)CC2)cc1, COc1ccccc1NC1=NC(c2ccc(Cl)cc2)N=C(N)N1 (stereo not drawn), COc1cc(F)c(S(=O)(=O)N2CCCN(S(=O)(=O)c3ccc(N)cc3)CC2)c(F)c1, Cc1c(NS(=O)(=O)c2ccc(Cl)cc2)c(=O)n(-c2ccccc2)n1C, O=C1C(=O)N(CCN2CCOCC2)C(c2cccc(Cl)c2)/C1=C(/O)c1ccc2c(c1)OCO2 (stereo not drawn), COc1ccc(OC)c(CN2CCN(C(=O)CNC(=O)c3cc(C)cc(C)c3)CC2)c1, Cc1ccc(CSc2nc3ccsc3c(=O)n2CCC(C)C)cc1, O=C(CN1CCN(Cc2ccc(Cl)cc2)C1=O)NCc1ccc(F)cc1, Cc1ccc(CNC(=O)CCc2c(C)nc3c(c(C)nn3-c3ccccc3)c2C)cc1, CC(=O)N1CCCc2cc(S(=O)(=O)N3CCC(C(=O)NCc4ccc(C)cc4)CC3)ccc21, CCCS(=O)(=O)c1ncc(Cl)c(C(=O)Nc2scc(-c3ccccc3)c2C(=O)OCC)n1, O=C(CN1C(=O)COc2ccc(S(=O)(=O)N3CCCCCC3)cc21)N1CCN(c2cccc(C(F)(F)F)c2)CC1, COc1cc(OC)c(C(=O)NCc2ccc3c(c2)OCO3)cc1OC, COc1ccc(-n2cnc3cc(C(=O)NC4CCCC4)ccc32)cc1, CCn1c(SCC(=O)NC2CC2)nnc1-c1ccncc1, COC(=O)c1nc(NC(=O)c2ccccc2)n[nH]1, COc1c(Cl)cc(Cl)cc1C(=O)Nc1cccc2cccnc12, CN(C(=O)CN(CCO)CC(=O)N(C)C(C)(C)Cc1ccccc1)C(C)(C)Cc1ccccc1, CCc1cccc(NC(=O)c2cnc(N3CCOCC3)c3ccccc23)c1, CCOc1ccccc1NC(=O)C1CCCN(S(=O)(=O)c2cn(C)cn2)C1 (stereo not drawn), O=C(c1ccc(F)cc1)N1CCC(n2nnc3ccccc32)CC1, Cn1nc(-c2ccccc2)c2cc([N+](=O)[O-])ccc21, O=C(CCc1nc(CN2CCN(S(=O)(=O)c3ccc(F)cc3)CC2)no1)N1CCCCC1, O=C(c1cc(-c2ccc(Cl)cc2)on1)N1CCN(c2ccccc2)CC1, Cc1nnc(SCC(=O)NCc2ccccc2Cl)c2nn(-c3ccccc3)c(C)c12, CCNC(=O)Cn1nc(C)n2c(cc3c(OC)cccc32)c1=O, CC(=O)c1ccc(NC(=O)c2nc(-c3ccc(C)cc3)n3c2CCCCC3)cc1, COc1ccc(NC(=O)c2ccc3nc(CCc4ccccc4)oc3c2)c(OC)c1, O=C(CSc1cn(CC(=O)N2CCOCC2)c2ccccc12)Nc1ccccc1, CCCOc1cccc(C(=O)Nc2cccc(NC(=O)c3ccc(C(C)(C)C)cc3)c2)c1, Cc1ccc2nc(COc3cccc(NC(=O)c4cccc(Cl)c4)c3)cc(=O)n2c1, O=C1CC[C@@H]2CC3(C[C@@H]4CCN1[C@H]24)Nc1cc([N+](=O)[O-])ccc1NC3=NC1CCCCC1 (stereo partly drawn), CCOC(=O)c1ccc(CN(Cc2ccccc2)S(=O)(=O)c2ccc(Cl)cc2)cc1, COc1ccc(S(=O)(=O)N2CCN(c3ccc(F)cc3)CC2)cc1-c1noc(C)n1, CCOC(=O)N1CCN(CC(=O)Nc2ccc(F)cc2)CC1, Cc1c(NC(=O)c2cc(=O)c3ccccc3o2)c(=O)n(-c2ccccc2)n1C, COc1cccc2c1cc1c(=O)n(CC(=O)N3CCN(c4ccccc4)CC3)nc(C)n12, COc1cccc(NC(=O)c2csnn2)c1, COC(=O)c1ccccc1NC(=O)C(Cc1ccccc1)N1Cc2ccccc2C1=O (stereo not drawn), COc1ccc(CCOC2OC(CO)C(OC(=O)/C=C/c3ccc(O)c(OC)c3)C(O[C@H]3O[C@@H](C)[C@H](O)[C@@H](O)[C@H]3O)C2O)cc1O (stereo partly drawn), Cc1nn(CC(=O)NCCc2ccccc2)c(=O)c2c1sc1ccccc12, Cc1ccc(Cn2c(CCCNC(=O)C3CCCCC3)nc3ccccc32)cc1, Cc1ccc(Cn2cc(CCC(=O)NCc3ccc(OC(C)C)cc3)c3ccccc32)cc1, N#C/C(=C/c1ccc(N2CCOCC2)o1)C(=O)N1CCOCC1, COc1ccc(Cl)cc1NC(=O)CCC(=O)c1ccc(C)cc1

Potency, active:
COc1cccc(C(=O)OCc2cc(=O)oc3c(C)c(C)ccc23)c1OC 79.4 µM, c1coc(CCNc2ncnc3ccc(-c4ccc5c(c4)OCO5)cc23)c1 56.2 µM, CCOc1cc2[nH]c(=S)n(CCCN3CCCC3=O)c(=O)c2cc1OCC 22.4 µM, O=C1c2ccccc2C2=Nc3ccccc3SC(c3ccccc3F)C12 (stereo not drawn) 14.1 µM, Cc1cccc(-n2cnc(C(=O)NNC(=S)Nc3ccccc3)c2)n1 35.5 µM, COc1ccc(S(=O)(=O)/N=C2\C=C(NS(=O)(=O)c3ccccc3)C(=O)c3ccccc32)cc1 39.8 µM, COc1ccc(Nc2ccc3ccccc3c2)cc1 56.2 µM, Cc1ccc(OCc2nnc(SC3CCc4ccccc4C3=O)n2C)cc1 (stereo not drawn) 28.2 µM, COc1ccc(-c2nc3c(c(SCC(=O)Nc4ccc(C(=O)O)cc4)n2)Cc2ccccc2O3)cc1 35.5 µM, CC(Nc1ccc([N+](=O)[O-])cc1[N+](=O)[O-])c1ccccc1 (stereo not drawn) 12.6 µM, COC(=O)C1=C(C)N(C(C)c2ccccc2)C(=O)/C1=C\c1ccco1 (stereo not drawn) 25.1 µM, CCOc1ccc(C2c3[nH]c4ccccc4c3CCN2Cc2cccn2-c2ncccn2)cc1 (stereo not drawn) 44.7 µM, CC(=O)Nc1ccc(S(=O)(=O)Nc2ccc(N3CCCCC3)cc2)cc1 20 µM, CCn1c(C)c(C)c2cc(C(=O)N3CCN(c4cccc(C)c4C)CC3)ccc21 31.6 µM, CCCCC(=O)NC(c1ccc(OC)c(OC)c1)c1ccc2cccnc2c1O (stereo not drawn) 56.2 µM, O=C(O)c1ccccc1N=N/C(=N/Nc1cc(S(=O)(=O)O)ccc1O)c1ccccc1 12.6 µM, Cn1c(SCc2nc3ccccc3s2)nnc1-c1ccc2c(c1)OCO2 31.6 µM, Oc1ccc(C2Nc3cccc4cccc(c34)N2)cc1 44.7 µM, O=C(Nc1nnc(Cc2ccccc2)s1)c1cnccn1 50.1 µM, COC(=O)/C=C\C(=O)Nc1cccc([N+](=O)[O-])c1 17.8 µM, O=C(Cc1nn[nH]n1)NCCC1=CCCCC1 50.1 µM

Potency, inactive and 79.4 µM (active):
COc1cccc(-n2c(=O)c3c(C)c(C(=O)N(C)C)sc3n(CC(=O)NCCc3ccc(OC)c(OC)c3)c2=O)c1
